Data on 14 compounds can be found in PubChem BioAssay.

Each structure is given as a SMILES string. Active and inactive are the calls of the source.

For test [1], the system named is Plasmodium falciparum Sir2 (PF13_0152, Sir2A). Nature of the test: Plasmodium falciparum Sir2A binding compounds – biochemical, small-molecule microarray, 635 nm fluorescence, primary screen (AID 1098).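 Also: score merges spot fluorescence intensity with its signal-to-noise ratio.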 The following applies: fluorescence 635 nm, higher = more signal.
Test [2] is described as follows: probe aDKK1 binding to arrayed compounds – biochemical, biotinylated probe, 635/667 nm fluorescence, primary screen (AID 1099).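 Also: score merges 667nm spot fluorescence with signal to noise across triplicate slides; reference of the scale not given here.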 Particulars: small-molecule microarray, higher = more signal.
The nature of test [3]: probe aCHRDL2 binding to arrayed compounds – biochemical, biotinylated probe, 635/667 nm fluorescence, primary screen (AID 1100). Particulars: small-molecule microarray, higher = more signal.
Test [4] in a line: change in splice reporter luminescence, either direction, cell-based, HEK293, spliceosome inhibition project, primary screen (AID 1101).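 Also: HEK293 cells carrying a splicing-competent luciferase reporter gene; test concentration not given here.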 The following applies: HEK293 splicing luciferase reporter, 24 h, higher = more signal, called active from +8 up or from −8 down. (In a reporter assay the amount or activity of a reporter protein is the signal.)
Test [5] addresses Fibroblast growth factor 10 (Homo sapiens) (UniProt O15520). Nature of the test: compounds binding fibroblast growth factor 10 – biochemical, small-molecule microarray, 635 nm fluorescence, primary screen (AID 1102). The following applies: FGF10 binding, fluorescence 635 nm, higher = more signal.
Test [6] concerns glycogen synthase kinase-3 (GSK3A per assay name; protocol says GSK3B). In words: compounds binding glycogen synthase kinase-3 – biochemical, small-molecule microarray, 635 nm fluorescence, GSK3A, primary screen (AID 1103). Also: the record names both GSK3A and GSK3B. Particulars: fluorescence 635 nm, higher = more signal.
For test [7], the target named is Epidermal growth factor receptor (Homo sapiens) (UniProt P00533). In words: compounds binding epidermal growth factor receptor – biochemical, small-molecule microarray, 635 nm fluorescence, primary screen (AID 1104).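 Also: score merges 667 nm emission intensity with spot signal to noise over triplicate slides.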 Particulars: EGFR binding, higher = more signal.
Sequence of Epidermal growth factor receptor (Homo sapiens) (P00533 whole entry, looked up): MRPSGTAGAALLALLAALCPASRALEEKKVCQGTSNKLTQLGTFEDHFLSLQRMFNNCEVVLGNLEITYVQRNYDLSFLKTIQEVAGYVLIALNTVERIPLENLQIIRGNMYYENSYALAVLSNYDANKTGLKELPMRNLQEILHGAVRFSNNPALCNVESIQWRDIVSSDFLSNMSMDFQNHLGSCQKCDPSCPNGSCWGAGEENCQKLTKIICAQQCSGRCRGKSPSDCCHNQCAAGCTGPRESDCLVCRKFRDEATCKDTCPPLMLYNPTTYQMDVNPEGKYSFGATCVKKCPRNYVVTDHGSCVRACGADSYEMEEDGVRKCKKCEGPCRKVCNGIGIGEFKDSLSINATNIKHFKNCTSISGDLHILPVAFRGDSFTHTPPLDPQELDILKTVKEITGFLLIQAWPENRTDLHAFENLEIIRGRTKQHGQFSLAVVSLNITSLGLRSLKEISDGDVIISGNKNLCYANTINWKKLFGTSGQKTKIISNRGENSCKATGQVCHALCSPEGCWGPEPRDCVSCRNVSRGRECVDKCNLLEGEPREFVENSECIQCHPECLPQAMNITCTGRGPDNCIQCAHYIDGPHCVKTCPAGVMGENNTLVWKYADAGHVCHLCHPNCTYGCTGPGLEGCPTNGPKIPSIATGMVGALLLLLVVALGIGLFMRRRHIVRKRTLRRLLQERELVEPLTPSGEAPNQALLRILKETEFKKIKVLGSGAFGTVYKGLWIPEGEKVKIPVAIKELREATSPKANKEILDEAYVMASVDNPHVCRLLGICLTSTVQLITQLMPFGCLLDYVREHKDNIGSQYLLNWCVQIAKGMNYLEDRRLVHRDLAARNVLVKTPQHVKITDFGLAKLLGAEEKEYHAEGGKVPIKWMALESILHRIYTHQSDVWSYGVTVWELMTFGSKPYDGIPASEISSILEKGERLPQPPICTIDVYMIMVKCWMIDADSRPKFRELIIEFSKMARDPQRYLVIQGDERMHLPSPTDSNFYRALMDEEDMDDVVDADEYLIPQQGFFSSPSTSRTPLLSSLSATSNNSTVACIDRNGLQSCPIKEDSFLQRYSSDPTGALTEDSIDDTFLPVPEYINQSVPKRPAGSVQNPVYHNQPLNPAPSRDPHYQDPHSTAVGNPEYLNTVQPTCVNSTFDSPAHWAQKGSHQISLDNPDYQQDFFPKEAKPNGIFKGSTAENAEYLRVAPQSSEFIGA
Test [8] concerns the target Follistatin-related protein 3 (Homo sapiens) (UniProt O95633). Nature of the test: compounds binding follistatin-related protein 3 – biochemical, small-molecule microarray, 635 nm fluorescence, primary screen (AID 1105).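 Also: score merges emission near 667 nm and signal to noise per printed spot across three slides.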 Particulars: FSTL3 binding, higher = more signal.
The target in test [9] is Dickkopf-related protein 1 (Homo sapiens) (UniProt O94907). In words: small molecules binding DKK1 protein – biochemical, small-molecule microarray, 635 nm fluorescence scan, primary screen (AID 1106).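 Also: score merges emission near 667 nm with signal to noise over three replicate slides.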 The following applies: higher = more signal.
Sequence of Dickkopf-related protein 1 (Homo sapiens) (O94907 whole entry, looked up): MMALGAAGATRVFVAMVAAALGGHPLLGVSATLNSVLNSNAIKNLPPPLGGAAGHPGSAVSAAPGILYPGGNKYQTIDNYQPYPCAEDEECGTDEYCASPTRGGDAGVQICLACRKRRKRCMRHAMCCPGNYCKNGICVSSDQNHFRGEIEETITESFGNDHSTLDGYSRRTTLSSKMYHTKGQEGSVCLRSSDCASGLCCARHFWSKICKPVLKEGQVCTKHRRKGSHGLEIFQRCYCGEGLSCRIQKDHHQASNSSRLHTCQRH
In test [10] the test system is Inhibin beta A chain (activin A). Nature of the test: small molecules binding activin A – biochemical, small-molecule microarray, 635 nm fluorescence scan, primary screen (AID 1107).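 Also: mouse activin A protein probed at 4.33 µg/mL on printed slides; score merges bound-protein fluorescence near 667 nm with spot signal-to-noise.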 The following applies: INHBA, higher = more signal.

Sequence of Follistatin-related protein 3 (Homo sapiens) (O95633 whole entry, looked up): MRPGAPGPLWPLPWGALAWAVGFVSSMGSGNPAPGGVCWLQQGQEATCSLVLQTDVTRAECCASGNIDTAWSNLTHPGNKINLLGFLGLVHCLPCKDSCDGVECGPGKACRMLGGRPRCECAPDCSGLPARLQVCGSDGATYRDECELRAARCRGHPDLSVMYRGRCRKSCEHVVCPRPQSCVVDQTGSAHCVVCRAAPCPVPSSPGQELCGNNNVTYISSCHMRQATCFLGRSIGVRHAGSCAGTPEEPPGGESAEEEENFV
Sequence of Fibroblast growth factor 10 (Homo sapiens) (O15520 whole entry, looked up): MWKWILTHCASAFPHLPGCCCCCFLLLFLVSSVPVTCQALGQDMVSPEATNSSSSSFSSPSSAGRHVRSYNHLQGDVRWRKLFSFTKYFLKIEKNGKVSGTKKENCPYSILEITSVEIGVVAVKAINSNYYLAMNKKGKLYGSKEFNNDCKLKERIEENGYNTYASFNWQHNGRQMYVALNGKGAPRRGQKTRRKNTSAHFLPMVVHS

Take `C=CCN1C(=O)[C@]2(O[C@H](CCO)[C@@H]([Si](C)(C)c3ccc(OC)cc3)[C@@H]2C)c2cc(N3C(=O)c4ccccc4Oc4ccccc43)ccc21`: the composite z-score in test [1] was 1.16; in [2], -0.252; in [3] it was 0.117; in [5] it was 0.402; in [6] it was 0.209; in test [7] it was 0.0038. In addition, the composite z-score in test [8] was determined as 0.255; in test [9] it was 0.107; in [10] it was 0.206. In test [4], the z-score was -1.38 (inactive).

On to `[N-]=[N+]=NCc1ccccc1[C@H]1OC(c2ccc(OCCCO)cc2)=N[C@@]1(Cc1ccccc1N=[N+]=[N-])C(N)=O`, for which the composite z-score is 1 in test [1]; 0.853 in test [2]; 0.879 in test [3]; 1.3 in test [5]; 1.29 in test [6]; 0.32 in test [7]. For the same compound, the composite z-score in test [8] turned out to be 0.828; in test [9], 0.28; in [10], 1.02. The z-score in test [4] is -0.146 (inactive).

Turning to `COc1c(C)cc(-c2nc(-c3ccccc3)c3c(c2C)CO[Si]3(C(C)C)C(C)C)cc1C`, the composite z-score in test [1] was -0.186; in test [2], -0.141; in test [3] it was 0.0757; in [5], 0.295; in [6], 0.324; in test [7], 0.387. Besides, the figures for the composite z-score in [8], in [9] and in test [10] were 0.338, 0.305 and 0.698, respectively. Also, in test [4], the z-score was -0.394 (inactive).

`C=C(COC)/C(=C/C[C@@H](OC(=O)c1ccncc1)c1ccccc1OCCO)c1cnc2ccccc2c1`: the composite z-score in test [1] was 0.247; in test [2], -0.0501; in test [3] it was 0.0321; in test [5] it was 1.47; in test [6], 1.29; in test [7], 1.3. The composite z-score turned out to be 1.59 in [8], 0.651 in [9] and 1.61 in test [10]. The z-score in test [4] was 0.488 (inactive).

As to `COCCOC(=O)N1C(=O)[C@@]2(c3cc(C#CCNC(N)=O)ccc31)[C@H](c1ccccc1OCCO)N1[C@H](c3ccccc3)[C@H](c3ccccc3)OC(=O)[C@H]1[C@@H]2C(=O)N1CCCCCCC1`, the composite z-score in [1] amounted to 1.42; in [2], 0.784; in test [3], 0.735; in test [5], 0.739; in test [6], 1.11; in test [7], 0.5. For the same compound, the composite z-score in [8] worked out at 1.23; in test [9], 0.557; in test [10] it was 1.44. Besides, the z-score in test [4] was -0.402 (inactive).

In the case of `O=C1c2ccccc2[C@](Cc2ccccc2I)(C(=O)NCCN2CCOCC2)[C@H](c2ccc(CO)cc2)N1Cc1ccccc1C(F)(F)F`, the composite z-score is 0.655 in [1]; -0.0516 in test [2]; 0.358 in test [3]; 0.275 in test [5]; 0.484 in [6]; -0.288 in test [7]. Also, the values for the composite z-score in test [8], in [9] and in test [10] were 0.276, -0.419 and 0.734, respectively. Besides, the z-score in test [4] is -0.0322 (inactive).

Regarding `COc1ccc(C(O)C2C=CC3C(=O)N(c4ccccc4)C(=O)C3N2Nc2ccccc2F)c2ccccc12` (stereo not given), the composite z-score in [1] amounted to 0.85; in [2], 1.59; in test [3], 1.4; in [5] it was 1.04; in test [6], 1.32; in test [7], 0.531. In addition, the composite z-score in test [8] was 1.36; in [9], -0.265; in [10] it was 1.02. Moreover, the z-score in test [4] was -0.038 (inactive).

For `C=C(COC)C(=O)CC[C@H](OC(C)=O)c1ccccc1OCCO`, the composite z-score is 0.858 in test [1]; -0.348 in test [2]; 0.151 in test [3]; 1.5 in test [5]; -0.41 in [6]; -0.567 in [7]. The composite z-score in [8] was -0.262; in test [9], 0.0024; in [10] it was 1.13. Moreover, in test [4], the z-score was -0.0648 (inactive).

With `C[N+](C)(C)CCCC[C@@H]1NC(=O)[C@H]2C[C@@H](C(=O)O)[C@@H](c3ccc(O)cc3)N2C1=O`, the composite z-score is 0.327 in [1]; -0.0349 in [2]; 0.149 in test [3]; 0.158 in [5]; 0.984 in test [6]; -0.102 in [7]. Besides, the composite z-score amounted to 0.0506 in test [8], 0.971 in test [9] and 0.832 in [10]. In [4], the z-score is -0.303 (inactive).

Regarding `C=C[C@@H](CO)NS(=O)(=O)c1ccc(Br)cc1`, the composite z-score in test [1] is -1.62; in [2], -0.267; in [3] it was -0.0866; in test [5], -0.398; in test [6] it was -0.986; in test [7], -0.288. Also, the composite z-score in [8] was -0.459; in test [9], -0.0213; in [10], 0.733. Also, the z-score in test [4] was -0.774 (inactive).

On to `CC(C)(C)OC(=O)N1[C@@H](C=C(Br)Br)COC1(C)C`, for which the composite z-score in test [1] is 0.395; in test [2], -0.16; in test [3] it was -0.282; in test [5], 0.382; in test [6], 0.901; in test [7], 0.614. Further, the composite z-score came to 0.164 in test [8], 0.393 in test [9] and 0.29 in test [10]. In addition, the z-score in test [4] is 0.104 (inactive).

On to `CC(C)[Si]1(C(C)C)OCc2cc(-c3ccc(-c4ccc(Cl)c(Cl)c4)o3)nc(-c3ccc(Oc4ccccc4)cc3)c21`, for which the composite z-score in [1] was -0.952; in [2], 0.118; in test [3], 0.745; in test [5] it was -1.78; in test [6], -2.03; in [7], -1.46. The composite z-score is -2.09 in [8], -2.01 in test [9] and 0.434 in test [10]. The z-score in [4] is -1.25 (inactive).

Turning to `COCCCNC(=O)[C@@]1(c2ccc([N+](=O)[O-])cc2)CC(=O)N(C2CCCCC2)[C@@H]1c1ccc(CO)cc1I`, the composite z-score in test [1] was 1.62; in test [2] it was 0.0269; in test [3] it was 0.64; in test [5], 0.453; in test [6], 1.16; in test [7] it was -0.323. Besides, the values for the composite z-score in test [8], in test [9] and in [10] were 0.102, -0.582 and 0.717, respectively. Also, the z-score in test [4] was -1.1 (inactive).

For the compound `C=CCOC(=O)[C@H]1[C@@H]2C(=O)O[C@@H](c3ccccc3)[C@@H](c3ccccc3)N2[C@@H](c2ccc(OCCOC(=O)[C@H]3C[C@H]4C(=O)NCC(=O)N4[C@H]3c3cccc(OCCO)c3)cc2)[C@]12C(=O)Nc1ccc(I)cc12`, the composite z-score in test [1] is 1.1; in test [2] it was -0.109; in [3], 0.0341; in [5] it was 1.37; in [6] it was 1.3; in test [7] it was 0.504. The composite z-score in [8] is 1.37; in test [9], 0.614; in test [10], 0.622. In test [4], the z-score was 0.341 (inactive).
